Assay outcomes as filed in PubChem.
Hits are enriched below; roughly 7.4% of the tested compounds scored in any of these assays.
Rab9 promoter act: activators of Rab9 promoter. Huh7 Rab9 promoter-luciferase reporter, luminescence, 24 h. Potency, µM (top dose mostly 9.22 µM), most hits filed as activators. 320,000 tested, 2.8% active; further: nearly all actives have a fitted effect of over 60% in size
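Using Huh7 cells stably transfected with Rab9 promoter–luciferase, compounds were incubated 24 h at 37 °C, 5% CO2; luciferase luminescence was read 10 min after reagent addition.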
FLuc counter: counter-screen for miR-21 project: firefly luciferase inhibitors or activators; purified FLuc, Km substrates, luminescence inhibition; Potency, µM (top dose mostly 57.5 µM), actives largely listed as inhibitors; AID 588342; 360,000 tested, 6.9% active; further: nearly all actives have a fitted effect of over 55% in size
Target sequence (P08659 whole entry, looked up): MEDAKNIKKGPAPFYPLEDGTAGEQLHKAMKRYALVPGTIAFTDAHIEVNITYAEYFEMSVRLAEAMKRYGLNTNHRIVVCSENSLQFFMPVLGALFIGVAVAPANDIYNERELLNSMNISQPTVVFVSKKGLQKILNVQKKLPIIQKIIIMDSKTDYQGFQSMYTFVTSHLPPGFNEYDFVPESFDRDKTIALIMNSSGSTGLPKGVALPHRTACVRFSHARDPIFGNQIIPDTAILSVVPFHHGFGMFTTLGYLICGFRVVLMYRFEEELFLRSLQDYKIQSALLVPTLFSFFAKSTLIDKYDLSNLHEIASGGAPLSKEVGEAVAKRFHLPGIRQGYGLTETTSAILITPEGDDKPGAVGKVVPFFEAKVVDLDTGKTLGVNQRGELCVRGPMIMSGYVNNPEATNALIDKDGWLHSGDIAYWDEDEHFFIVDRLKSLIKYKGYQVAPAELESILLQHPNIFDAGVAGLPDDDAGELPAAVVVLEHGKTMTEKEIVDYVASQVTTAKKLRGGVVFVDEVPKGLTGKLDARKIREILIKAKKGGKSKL
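Biochemical qHTS of compounds, final roughly 60 µM downward over six points, against 10 nM purified firefly luciferase using Km concentrations of substrates (10 uM D-luciferin, 10 uM ATP) in Tris acetate pH 7.5 buffer; luminescence output.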
NPC1 prom act: activators of NPC1 promoter. Huh7 NPC1 promoter luciferase reporter, 24 h. Potency, µM (doses to about 9.22 µM), most hits filed as activators. 320,000 tested, 2.4% active. AID 485313; further: nearly all actives have a fitted effect of over 60% in size
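Luminescence from an NPC1 promoter-driven luciferase reporter in stably transfected Huh7 cells was measured after 24 h compound treatment at 37 °C, followed by 10 min ambient incubation with luciferase detection reagent.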
SMN2 splice up: increases expression of the SMN2 splice variant. HEK293 SMN2-luciferase splicing reporter, luminescence, 30-36 h. Potency, µM (top dose mostly 46.1 µM), most hits filed as activators. 210,000 tested, 2.8% active; further: nearly all actives have a fitted effect of over 55% in size
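HEK293 cells carry an SMN2 […]–luciferase reporter in which exon 7 inclusion puts luciferase in frame. Cells were plated 10-12 h before compound addition, then incubated 30-36 h at 37C. ONE-Glo luminescence was read; sodium butyrate at 4.5 mM final served as control.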
ELG1 genotox: inducers of genotoxicity in HEK293T ELG1-luciferase cells; HEK293T ELG1-luciferase reporter, luminescence, 16 h; AID 504466; Potency, µM (doses to about 46 µM), actives largely listed as activators; 330,000 tested, 1.3% active; further: nearly all actives have a fitted effect of over 60% in size
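HEK293T cells expressing luciferase-tagged ELG1 were treated with compound or DMSO for 16 hr at 37°C. Luciferase activity was then read after 30 min with ONE-Glo at room temperature; rising signal flags genetic stress.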
p53 reactivation: mutant p53 re-activation in reporter cells; H1299 p53-A138V BP100-luciferase reporter, luminescence, 24 h; Potency, µM (highest dose often 92.2 µM), actives largely listed as activators; 320,000 tested, 0.063% active; AID 504706; further: nearly all actives have a fitted effect of over 45% in size
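H1299 (p53-null), stable ts p53-A138V + BP100-Luc; 1000 cells/well, Opti-MEM/10% FBS; cpd 4 pt, 1:5; 24 h, 37 deg C, 5% CO2; detection reagent 10 min RT; luminescence.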
Large screens that a line does not name were inactive. The call rests on the fitted dose curve; in most records, active means well fitted curve in the direction sought with a large enough effect; inconclusive means small, poorly fitted or top-dose-only effect, or another doubt; inactive means no such curve, though single readings can be large; an effect the other way counts as inactive or inconclusive.

O=C(OCc1ccc(C(=O)c2ccccc2)cc1)c1cccc(-c2nnc(-c3ccccc3)o2)c1	Rab9 promoter act 1.1µM, FLuc counter 11µM, NPC1 prom act inconclusive, SMN2 splice up inconclusive, ELG1 genotox inconclusive
Cc1cc(C)c2nc(N3CCN(C(=O)c4cccs4)CC3)sc2c1	FLuc counter inconclusive (no result: SMN2 splice up)
CCCn1c(-c2ccc[nH]c2=O)nc2cc(C)c(C)cc21	FLuc counter 13.5µM, ELG1 genotox inconclusive (no result: SMN2 splice up)
Cc1nnc(SCC(=O)Nc2cccnc2Cl)s1	none (no result: SMN2 splice up)
COc1ccc(OC)c(N(C)S(=O)(=O)c2ccc3c(c2)N(C(C)=O)CCO3)c1	none (no result: SMN2 splice up)
COc1ccc(N2C(=O)c3ccccc3NC23CCC(C)CC3)cc1 (stereo not given)	Rab9 promoter act 2.2µM, FLuc counter inconclusive, NPC1 prom act 2.5µM, SMN2 splice up 10µM, ELG1 genotox inconclusive, p53 reactivation inconclusive
O=C(NC(=S)Nc1ccc2c(c1)OCCO2)c1ccccc1F	Rab9 promoter act 1.3µM, FLuc counter 5.4µM, NPC1 prom act 2.5µM, SMN2 splice up inconclusive, ELG1 genotox inconclusive
COc1ccc(CNC(=O)Cn2c(=O)nc(-c3ccccc3)c3ccccc32)cc1OC	none (no result: Rab9 promoter act, NPC1 prom act, SMN2 splice up, ELG1 genotox, p53 reactivation)
Cn1c(C(=O)Nc2ccc3c(c2)OCCO3)cc2sccc21	Rab9 promoter act 1.1µM, FLuc counter 1.1µM, NPC1 prom act 1.3µM, SMN2 splice up 7.1µM, ELG1 genotox 2.1µM, p53 reactivation inconclusive
CC(C)(C)c1ccc(Oc2coc3cc(OCC(=O)O)ccc3c2=O)cc1	FLuc counter 2.13µM (no result: SMN2 splice up)
O=S(=O)(c1ccccc1)N1CCC[C@@]2(CCN(Cc3nccs3)C2)C1	none (no result: Rab9 promoter act, FLuc counter, NPC1 prom act, ELG1 genotox, p53 reactivation)
CC(=O)Nc1cccc(NC(=O)COc2ccc3c(c2)CCC3)c1	FLuc counter 8.49µM, p53 reactivation inconclusive (no result: SMN2 splice up)
COc1ccc(-c2cc3ncc(C(C)=O)c(C)n3n2)cc1	Rab9 promoter act 1.3µM, FLuc counter inconclusive, NPC1 prom act 2.2µM, SMN2 splice up 11µM, ELG1 genotox inconclusive
N#Cc1c(/N=C/c2ccc(Br)s2)sc2c1CCC2	Rab9 promoter act inconclusive, FLuc counter 1.9µM, NPC1 prom act inconclusive, SMN2 splice up 7.9µM, ELG1 genotox inconclusive, p53 reactivation inconclusive
CCCOc1ccc(CN(C(=O)c2cc(=O)c3ccc(C)cc3o2)C2CCS(=O)(=O)C2)cc1 (stereo not given)	none (no result: Rab9 promoter act, NPC1 prom act, ELG1 genotox, p53 reactivation)
Cc1cccc(NC(=O)NC(=O)c2ccccc2)n1	Rab9 promoter act inconclusive, FLuc counter inconclusive, NPC1 prom act inconclusive, SMN2 splice up inconclusive
COc1cccc(/C=C2\SC(=S)N(N3CCOCC3)C2=O)c1OC	FLuc counter 17µM, ELG1 genotox inconclusive, p53 reactivation inconclusive
Cc1cc(C(=O)NCC(=O)Nc2c(C)cccc2C)c(C)o1	none (no result: SMN2 splice up)
Cc1cccc(-c2cc3c(nn2)-c2ccccc2C3=O)c1	Rab9 promoter act 3.5µM, FLuc counter 0.76µM, NPC1 prom act 2.2µM, SMN2 splice up 10µM, ELG1 genotox inconclusive, p53 reactivation inconclusive
c1ccc2c(c1)CCN2CCN1CCc2ccccc21	none
O=C(Nc1ccc2c(c1)OCCO2)c1cc2sccc2n1Cc1ccc(F)cc1	FLuc counter inconclusive
O=C(COc1ccccc1)NS(=O)(=O)c1ccc(Cl)cc1	FLuc counter 16.9µM (no result: SMN2 splice up)
c1ccc(-c2cn(CC3CCCCC3)nn2)cc1	Rab9 promoter act 2.2µM, FLuc counter 15µM, NPC1 prom act 3.5µM, ELG1 genotox inconclusive (no result: SMN2 splice up, p53 reactivation)
COc1ccc(C(=O)C2CCCN(C(=O)CCc3scnc3C)C2)c(C)c1 (stereo not given)	Rab9 promoter act inconclusive, FLuc counter 19µM, NPC1 prom act inconclusive, ELG1 genotox inconclusive (no result: SMN2 splice up)
C[C@H](CO)N1C[C@H](C)[C@@H](CN(C)C(=O)Nc2ccc3c(c2)OCO3)Oc2c(NC(=O)Cc3ccccc3)cccc2C1=O	none (no result: Rab9 promoter act, FLuc counter, NPC1 prom act, SMN2 splice up)
C[C@]12CCC3c4ccc(O)cc4CCC3C1CCC2OC(=O)CCC1CCCC1 (stereo not given in full)	none (no result: Rab9 promoter act, FLuc counter, NPC1 prom act, ELG1 genotox, p53 reactivation)
NS(=O)(=O)c1cccc(NC(=O)COC(=O)CCN2C(=O)c3ccccc3C2=O)c1	none (no result: SMN2 splice up)
CC(=O)N1CCOc2cc(S(=O)(=O)NCc3ccc(C)cc3)c(Cl)cc21	none (no result: Rab9 promoter act, NPC1 prom act, SMN2 splice up, ELG1 genotox, p53 reactivation)
CCc1ccc(NC(=O)c2sc3nc4n(c(=O)c3c2C)CCC4)cc1	Rab9 promoter act inconclusive, FLuc counter 15.1µM (no result: SMN2 splice up)
O=C(NNc1cc(C(F)(F)F)nc2ccccc12)Nc1cccc(Cl)c1	none (no result: SMN2 splice up)
CC[C@H](Cc1c(I)cc(I)c(N)c1I)C(=O)O	none (no result: Rab9 promoter act, FLuc counter, NPC1 prom act, ELG1 genotox, p53 reactivation)
